The record followed here is PubChem BioAssay (NCI).

Test systems include SR leukemia; RPMI-8226 leukemia; OVCAR-8 ovarian; OVCAR-5 ovarian; OVCAR-4 ovarian; SK-OV-3 ovarian; IGROV1 ovarian; HS 578T breast; NCI/ADR-RES ovarian; T-47D breast; BT-549 breast; MDA-MB-435 melanoma; SW-620 colon; MCF7 breast; HCT-116 colon; HCC-2998 colon; KM12 colon.
Holding throughout (experiment): NCI-60 one-dose screen, 48 h (100 = growth as untreated, 0 = no growth, -100 = all killed)
Settings in all cases: 10 µM unless noted

The panel holds about 83,000 compounds, 20% with a hit somewhere; the sample as a whole holds those more often.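 Activity criterion: percent growth below 10, measured after cells in 96-well plates were exposed to a single compound concentration for 48 hours.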 Unmarked numbers belong to inactive results. Activity calls are given as the source filed them.

Consider `O=C(/C=C/c1ccc(F)cc1)c1ccc(O)cc1`, for which the growth in the assay on SR leukemia was 24.4%; in the assay with RPMI-8226 leukemia it was 23.9%; with OVCAR-8 ovarian, 98.4%; in the assay with OVCAR-5 ovarian it was 103%; with OVCAR-4 ovarian, 106%; in the assay with SK-OV-3 ovarian, 110%. The growth is 114% in the assay on IGROV1 ovarian; 107% in the assay with HS 578T breast; 106% in the assay with NCI/ADR-RES ovarian; 93.9% in the assay with T-47D breast; 103% with BT-549 breast; 67% in the assay on MDA-MB-435 melanoma. The growth is 81.4% with SW-620 colon; 30.3% in the assay on MCF7 breast; -44.1% (active) in the assay on HCT-116 colon; 112% with HCC-2998 colon; 59.3% in the assay on KM12 colon.

`Cc1ccc2sc3c(c2c1)OC(N)=C(C#N)C3c1cccc(F)c1` (stereo not drawn): the growth with SR leukemia was 9.55% (active); in the assay on RPMI-8226 leukemia, 14.4%; with OVCAR-8 ovarian, 4.8% (active); in the assay with OVCAR-5 ovarian, 14.4%; with OVCAR-4 ovarian it was 20.3%; in the assay on SK-OV-3 ovarian it was 22.5%. Moreover, the growth in the assay with IGROV1 ovarian was 18.8%; in the assay with HS 578T breast, 5.7% (active); in the assay with NCI/ADR-RES ovarian, 5.79% (active); with T-47D breast it was 35.5%; with BT-549 breast it was -6.44% (active); with MDA-MB-435 melanoma, -28.6% (active). Further, the growth with SW-620 colon is 15.2%; in the assay on MCF7 breast, 15.2%; with HCT-116 colon it was -24.6% (active); with HCC-2998 colon it was 6.17% (active); in the assay on KM12 colon, 2.9% (active).

For `COc1ccc([C@@H]2[C@@H](O)C(=O)N2c2cc(OC)c(OC)c(OC)c2)cc1F`, the growth was 8.72% (active) in the assay on SR leukemia; 21.5% with RPMI-8226 leukemia; -5.69% (active) with OVCAR-8 ovarian; 31.5% with OVCAR-5 ovarian; 63.2% in the assay with OVCAR-4 ovarian; 28.3% in the assay with SK-OV-3 ovarian. Also, the growth in the assay on IGROV1 ovarian is 18.9%; in the assay on HS 578T breast, -2.79% (active); in the assay with NCI/ADR-RES ovarian, -6.67% (active); with T-47D breast it was 68%; with BT-549 breast, -18.5% (active); in the assay on MDA-MB-435 melanoma it was -12% (active). For the same molecule, the growth was 22.5% in the assay on SW-620 colon; 9.59% (active) in the assay on MCF7 breast; 2.32% (active) in the assay with HCT-116 colon; 5.15% (active) in the assay on HCC-2998 colon; 6.09% (active) in the assay on KM12 colon.

`O=C(CSc1nc2ccccc2c(=O)n1-c1ccccc1)Nc1cccc(C(=O)/C=C/c2ccccc2Cl)c1`: the growth in the assay on SR leukemia is 89.2%; in the assay with RPMI-8226 leukemia, 68.5%; in the assay with OVCAR-8 ovarian, 99.5%; in the assay on OVCAR-5 ovarian, 108%; in the assay with OVCAR-4 ovarian, 102%; in the assay with SK-OV-3 ovarian it was 115%. The growth with IGROV1 ovarian is 107%; with HS 578T breast, 106%; in the assay with NCI/ADR-RES ovarian, 104%; with T-47D breast, 91.2%; in the assay on BT-549 breast, 118%; in the assay with MDA-MB-435 melanoma it was 97.9%. Moreover, the growth with SW-620 colon was 91.7%; in the assay on MCF7 breast it was 54.1%; in the assay with HCT-116 colon, 20.2%; in the assay with HCC-2998 colon it was 108%; with KM12 colon it was 100%.

Turning to `CN1CCN(Cc2ccc(NC(=O)c3cncc(C#Cc4cnn5cccnc45)c3)cc2C(F)(F)F)CC1`, the growth in the assay with SR leukemia was -16.3% (active); in the assay with RPMI-8226 leukemia, 6.03% (active); in the assay with OVCAR-8 ovarian it was 13.5%; in the assay on OVCAR-5 ovarian it was 26%; with OVCAR-4 ovarian it was 27.9%; with SK-OV-3 ovarian, 28.3%. Moreover, the growth in the assay with IGROV1 ovarian was 5.44% (active); in the assay with HS 578T breast, 27.2%; in the assay on NCI/ADR-RES ovarian it was 26.5%; in the assay with T-47D breast, 54.2%; with BT-549 breast, 47.1%; in the assay on MDA-MB-435 melanoma, 3.16% (active). Further, the growth is 0.2% (active) with SW-620 colon; -2.5% (active) in the assay with MCF7 breast; 4.34% (active) in the assay on HCT-116 colon; 12.7% in the assay with HCC-2998 colon; 2.87% (active) in the assay on KM12 colon.

On to `CC(C)(C)CC(C)(C)n1nnnc1C(Nc1nccs1)c1cc2cccc3ccc4cccc1c4c32` (stereo not drawn), for which the growth was 96.6% in the assay on SR leukemia; 104% in the assay on RPMI-8226 leukemia; 100% in the assay with OVCAR-8 ovarian; 84.6% in the assay with OVCAR-5 ovarian; 99.7% in the assay with OVCAR-4 ovarian; 103% in the assay on SK-OV-3 ovarian. Moreover, the growth with IGROV1 ovarian is 93.5%; in the assay on HS 578T breast, 93.8%; in the assay on NCI/ADR-RES ovarian, 98%; in the assay with T-47D breast, 75.4%; in the assay with BT-549 breast it was 91.6%; with MDA-MB-435 melanoma, 102%. The growth in the assay with SW-620 colon is 101%; in the assay on MCF7 breast, 75.3%; in the assay on HCT-116 colon, 97.7%; with HCC-2998 colon, 103%; in the assay on KM12 colon, 99.5%.

`Cc1ccc(S(=O)(=O)NCCNc2nc(Nc3ccc(N4CCN(C)CC4)cc3)nc3ccsc23)cc1`: the growth in the assay with SR leukemia is 18.1%; in the assay with RPMI-8226 leukemia, 84.2%; in the assay with OVCAR-8 ovarian it was 104%; in the assay on OVCAR-5 ovarian, 113%; in the assay on OVCAR-4 ovarian, 95.1%; with SK-OV-3 ovarian it was 129%. Besides, the growth in the assay on IGROV1 ovarian was 108%; with HS 578T breast, 89%; in the assay on NCI/ADR-RES ovarian, 100%; with T-47D breast it was 102%; in the assay on BT-549 breast, 114%; with MDA-MB-435 melanoma, 109%. Further, the growth is 103% with SW-620 colon; 87.4% in the assay on MCF7 breast; 69.7% with HCT-116 colon; 104% with HCC-2998 colon; 100% in the assay on KM12 colon.

As for `O=C1/C(=C/C=C/c2ccco2)SC(=S)N1c1ccccc1`, the growth was 43.8% with SR leukemia; 53.6% in the assay with RPMI-8226 leukemia; 66.4% in the assay with OVCAR-8 ovarian; 88% in the assay on OVCAR-5 ovarian; 90.9% in the assay on OVCAR-4 ovarian; 110% in the assay on SK-OV-3 ovarian. Moreover, the growth is 44.3% in the assay on IGROV1 ovarian; 102% with HS 578T breast; 51.2% with NCI/ADR-RES ovarian; 76.8% in the assay on T-47D breast; 65.2% in the assay on BT-549 breast; 89.1% in the assay with MDA-MB-435 melanoma. The growth in the assay on SW-620 colon is 98.9%; in the assay with MCF7 breast, 57.4%; with HCT-116 colon, 35.3%; in the assay with HCC-2998 colon it was 87.3%; in the assay on KM12 colon, 94.4%.

With `CCOC(=O)c1c(Nc2ccccc2)nn2c(-c3ccc(OC)cc3)ccnc12`, the growth is 76.7% in the assay on SR leukemia; 75.1% in the assay on RPMI-8226 leukemia; 94.3% in the assay on OVCAR-8 ovarian; 90.9% in the assay on OVCAR-5 ovarian; 98.7% in the assay with OVCAR-4 ovarian; 101% with SK-OV-3 ovarian. Moreover, the growth was 101% in the assay on IGROV1 ovarian; 79.7% with HS 578T breast; 88.1% in the assay with NCI/ADR-RES ovarian; 75.1% with T-47D breast; 127% with BT-549 breast; 90.4% in the assay on MDA-MB-435 melanoma. In addition, the growth in the assay on SW-620 colon is 95.1%; with MCF7 breast, 89.9%; in the assay with HCT-116 colon, 71.7%; with HCC-2998 colon, 95.7%; in the assay with KM12 colon, 73.9%.
